From PubChem BioAssay
Inconclusive results are not listed. Active and inactive are the calls of the source. Rule as the data show it, unless noted: active = inhibition above about 80%; inactive = the rest.

Assays:
[1] = viability loss in pontine glioma line – cell-based, SU-DIPG-XIII, MIPE4.0, CellTiter-Glo, qHTS, dose response (AID 1347061; cut-off not given, nearly all actives have AC50 up to about 37 µM;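 also: cells exposed to compound for 48 hours before readout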); details: CellTiter-Glo ATP luminescence
[2] = viability loss in pontine glioma line – cell-based, JHH-DIPG-1, MIPE4.0, CellTiter-Glo, qHTS, dose response (AID 1347062; cut-off not given, nearly all actives have AC50 up to about 27 µM;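 as to AC50: cells exposed to compound for two days before readout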); details: JHH-DIPG-1 viability, CellTiter-Glo ATP luminescence
[3] = growth inhibition of DIPG cells – cell-based, MIPE4.0 library, CellTiter-Glo luminescence, qHTS (AID 1347066; cut-off not given, nearly all actives have AC50 up to about 30 µM;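 also: cells exposed to compound for 48 hours before readout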); details: SU-DIPG-VI viability, CellTiter-Glo ATP luminescence
[4] = growth inhibition of DIPG cells – cell-based, MIPE5.0 library, qHTS (AID 1347068; cut-off not given, nearly all actives have IC50 up to about 30 µM); details: SU-DIPG-XXV viability
[5] = viability loss in pontine glioma line – cell-based, SU-DIPG-XXV, MIPE5.0, CellTiter-Glo, qHTS, dose response (AID 1347065; cut-off not given, nearly all actives have AC50 up to about 26 µM;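 also: cells exposed to compound for 48 hours before ATP readout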); details: CellTiter-Glo ATP luminescence
[6] = compounds altering HSF1 focus formation in cells – imaging, Selleck Cancer Library (AID 1347162; in the data active = plate-normalised HSF1 focus index below about 0.46); details: human cells, HSF1 nuclear foci imaging, at 10 µM; SSMD: measured here: HSF1 foci SSMD mean; cell count: measured here: cell number; plate-normalised HSF1 focus index: stronger effect = lower value
[7] = growth inhibition, single agent or in combination, cell-based, chromothripsis tumors, cisplatin or BGB combos (AID 1671449); details: LFS_MB_P medulloblastoma cells;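 also: cells exposed for 96 hours; 0% = vehicle DMSO and 100% = killing by high DMSO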
[8] = growth inhibition, single agent and combos, cell-based, chromothripsis tumors, cisplatin or BGB combos (AID 1671450); details: HDN33 neuroblastoma cells, stronger effect = higher value;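 also: cells exposed to compound for four days; 0% = vehicle DMSO and 100% = cell killing by high DMSO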
[9] = growth inhibition, single agents and combos, ICB984, cell-based, cisplatin or BGB combos, synergistic combos for chromothripsis tumors (AID 1671451; call rule not given here;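 also: cells exposed for 96 hours before readout; 0% = vehicle DMSO and 100% = killing by high DMSO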); details: ICB984 medulloblastoma cells, drug combinations, stronger effect = higher value
[10] = growth inhibition, single agents and combos, LFS_MB_1R, cell-based, cisplatin or BGB combos, synergistic combos for chromothripsis tumors (AID 1671452); details: LFS_MB_1R medulloblastoma cells, stronger effect = higher value;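 also: cells exposed for 96 hours before readout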
[11] = growth inhibition, single agents and combos, HTB85, cell-based, BGB or cisplatin IC20 combos, synergistic combos for chromothripsis tumors (AID 1671453); details: HTB85 osteosarcoma cells, drug combinations, stronger effect = higher value;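 also: cells exposed for 96 hours before readout; 0% = vehicle DMSO and 100% = high DMSO killing control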
[12] = growth inhibition, MDA-MB-436, cell-based, BGB or cisplatin combos, synergistic combos for chromothripsis tumors (AID 1671458; call rule not given here;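 also: cells exposed for 96 hours; 0% = vehicle DMSO and 100% = killing by high DMSO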); details: MDA-MB-436 breast carcinoma growth inhibition, drug combinations, stronger effect = higher value
[13] = BT084 cell growth, single and combined drugs, ICGC_MB145, cisplatin and BGB IC40 combos (AID 1671461); details: BT084 medulloblastoma cells, drug combinations, stronger effect = higher value;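 also: cells exposed to drugs for 96 hours; 0% = vehicle DMSO and 100% = high DMSO full killing control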
[14] = RCMB18 cell growth, single agent and combined, cisplatin and BGB IC40 combos (AID 1671462); details: RCMB18 medulloblastoma cells, stronger effect = higher value;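 also: cells exposed to compound for four days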
[15] = CRL1545 cell growth, single agent and combined, cisplatin and BGB IC20 combos (AID 1671464); details: CRL1545 osteosarcoma cells, stronger effect = higher value;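 also: cells exposed to compound for 96 hours before readout; 0% = vehicle DMSO and 100% = high DMSO killing control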
[16] = JHH-DIPG-1 glioma cell viability, MIPE5.0 library, CellTiter-Glo luminescence, qHTS (AID 1347067; cut-off not given, nearly all actives have AC50 up to about 26 µM;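 also: cells exposed to compound for 48 hours before readout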); details: JHH-DIPG-1 glioma viability, CellTiter-Glo ATP luminescence
[17] = measured here: combination with BGB IC40, at 0.05 µM
[18] = measured here: with BGB IC20 combination, at 0.5 µM
[19] = measured here: with cisplatin IC20 combination, at 0.5 µM
[20] = measured here: combination with cisplatin, at 0.5 µM

## CCCCC(=O)O[C@]1(C(=O)CO)[C@H](C)C[C@H]2[C@@H]3CCC4=CC(=O)C=C[C@]4(C)[C@@]3(F)[C@@H](O)C[C@@]21C
[1]
  outcome: inactive
[2]
  outcome: inactive
[3]
  outcome: inactive

## OC[C@H](Cc1ccccc1)Nc1nc(Oc2ccc3c(c2)CCC3)nc2c1ncn2Cc1ccc(-c2ccccc2)cc1
[1]
  outcome: inactive
[2]
  outcome: inactive
[3]
  outcome: inactive
[4]
  outcome: inactive

## COc1cc2ncnc(-n3nc(-c4ccccn4)nc3N)c2cc1OC
[1]
  AC50: 23.5 µM (active)
[2]
  AC50: 18.7 µM (active)
[5]
  AC50: 10.5 µM (active)
[3]
  outcome: inactive
[4]
  outcome: inactive
[6]
  SSMD: 1.68
  cell count: 7810
  plate-normalised HSF1 focus index: 1.06 (inactive)
[7]; at 0.5 µM, stronger effect = higher value
  inhibition: -19.6% (inactive)
[7]; measured here: combination with BGB IC20, at 0.005 µM
  inhibition: -6.46%
[7]; measured here: combination with BGB IC40, at 0.005 µM
  inhibition: -12%
[7]; [17]
  inhibition: -14.8%
[7]; measured here: combination with cisplatin, at 0.5 µM, stronger effect = higher value
  inhibition: -28.9%
[7]; measured here: combination with cisplatin, at 5 µM, stronger effect = higher value
  inhibition: 3.9%
[8]; BGB combo, at 5 µM
  inhibition: -0.513%
[8]; at 0.5 µM
  inhibition: -39.2% (inactive)
[8]; cisplatin combo, at 5 µM
  inhibition: 11.6%
[8]; [18]
  inhibition: -47.1%
[8]; [19]
  inhibition: -45.4%
[8]; single agent, at 5 µM
  inhibition: 27.9%
[9]; BGB IC20 combo, at 0.005 µM
  inhibition: 8.82%
[9]; BGB IC40 combo, at 0.005 µM
  inhibition: -28.2%
[9]; BGB IC40 combo, at 0.05 µM
  inhibition: -13.5%
[9]; at 0.5 µM
  inhibition: -27.7% (inactive)
[9]; cisplatin combo, at 0.05 µM
  inhibition: -18%
[9]; cisplatin combo, at 0.5 µM
  inhibition: -47.4%
[9]; cisplatin combo, at 5 µM
  inhibition: -33.3%
[9]; measured here: 5 uM single agent, at 5 µM
  inhibition: -7.48%
[10]; at 0.5 µM
  inhibition: -45.7% (inactive)
[10]; [17]
  inhibition: -46.2%
[10]; [20]
  inhibition: -87.1%
[10]; measured here: combination with cisplatin, at 5 µM
  inhibition: -37.2%
[11]; at 0.5 µM
  inhibition: -23% (inactive)
[11]; measured here: with BGB IC20, at 0.5 µM
  inhibition: -35.6%
[11]; measured here: with BGB IC20, at 5 µM
  inhibition: 15.3%
[11]; measured here: with cisplatin IC20, at 0.5 µM
  inhibition: -19.3%
[11]; measured here: with cisplatin IC20, at 5 µM
  inhibition: 25.5%
[11]; single agent, at 5 µM
  inhibition: 39.7%
[12]; at 0.5 µM
  inhibition: -17.5% (inactive)
[12]; measured here: BGB combination, at 0.5 µM
  inhibition: -21.1%
[12]; measured here: BGB combination, at 5 µM
  inhibition: -18.6%
[12]; measured here: cisplatin combination, at 0.5 µM
  inhibition: -13.3%
[12]; measured here: cisplatin combination, at 5 µM
  inhibition: -24.4%
[13]; at 0.5 µM
  inhibition: 0.0685% (inactive)
[13]; cisplatin combination, at 0.5 µM
  inhibition: 7.09%
[13]; cisplatin combination, at 5 µM
  inhibition: 63.7%
[13]; measured here: BGB IC40 combination 0.05 uM, at 0.05 µM
  inhibition: 69%
[13]; single agent, at 5 µM
  inhibition: 13.7%
[14]; at 0.5 µM
  inhibition: -14.5% (inactive)
[14]; cisplatin combo, at 5 µM
  inhibition: 36.5%
[14]; measured here: BGB IC40 combination, at 0.05 µM
  inhibition: -31.7%
[14]; [20]
  inhibition: -5.13%
[14]; single agent, at 5 µM
  inhibition: -24.7%
[15]; at 0.5 µM
  inhibition: -59.7% (inactive)
[15]; [18]
  inhibition: -65.7%
[15]; [19]
  inhibition: -56.7%
[15]; single agent, at 0.05 µM
  inhibition: -35.9%
[15]; single agent, at 5 µM
  inhibition: -52.5%

## CCCCCN(CCC12CC3CC(CC(C3)C1)C2)C(=O)NCCCc1ccncc1
[1]
  outcome: inactive
[2]
  outcome: inactive
[5]
  AC50: 20.9 µM (active)
[3]
  AC50: 20.9 µM (active)
[4]
  outcome: inactive

## NC(=O)c1noc([C@H](CCCC2CCCCC2)CC(=O)NO)n1
[1]
  outcome: inactive
[2]
  AC50: 23.5 µM (active)
[3]
  outcome: inactive
[16]
  outcome: inactive
[4]
  outcome: inactive
